# Measurements from the supplement of paper PMC4022240.
# ± gives the standard deviation.
# B1: H4 16-28 K R H Rme2a K V L R D N I Q G (peptide)
# chain: KRHRKVLRDNIQG
# B2: H4 16-28 K R H Rme2a Kme2 V L R D N I Q G (peptide)
# chain: KRHRKVLRDNIQG
# B3: H4 38-50 A R R G G V Kac Rme I S G L I (peptide)
# chain: ARRGGVKRISGLI
# B4: H4 16-28 K R H R K V L Rcit D N I Q G (peptide)
# chain: KRHRKVLRDNIQG
# B5: H4 16-28 K R H Rme2s K V L R D N I Q G (peptide)
# chain: KRHRKVLRDNIQG
# B6: H4 16-28 K R H Rme2s Kme V L R D N I Q G (peptide)
# chain: KRHRKVLRDNIQG
# B7: H4 16-28 K R H Rme Kme V L R D N I Q G (peptide)
# chain: KRHRKVLRDNIQG
# B8: H4 16-28 K R H Rme Kme3 V L R D N I Q G (peptide)
# chain: KRHRKVLRDNIQG
# B9: H4 16-28 K R H Rme2s Kme2 V L R D N I Q G (peptide)
# chain: KRHRKVLRDNIQG
# B10: H4 38-50 A R R G G V Kme R I S G L I (peptide)
# chain: ARRGGVKRISGLI
# B11: H4 16-28 K R H R K V L Rme2a D N I Q G (peptide)
# chain: KRHRKVLRDNIQG
# Legend:
# Assay in all cases: peptide microarray binding signal (635 nm), min-max normalized on array (fraction of array maximum); higher = stronger binding
# [1] = molecular target: T1, HaloTag-ATRX ADD domain (163-292)
# T1 chain: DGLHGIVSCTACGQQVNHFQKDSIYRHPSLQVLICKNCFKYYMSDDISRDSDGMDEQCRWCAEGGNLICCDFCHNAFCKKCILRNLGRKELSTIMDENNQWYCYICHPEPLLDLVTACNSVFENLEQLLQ
# Outline: (§1)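 Within each library, mean intensities of triplicate spots were min-max scaled to give the binding signal. The spots were histone 13-mer peptide–cellulose conjugates on nitrocellulose with a Cy3 tracer, blocked overnight at 4°C. They were then probed for 1 h at 4°C using biotin-labelled HaloTag reader fusions (10 nM to 1 μM) with streptavidin-Alexa Fluor 647 or rabbit histone antibodies (1:10,000 to 1:2,000) with anti-rabbit Alexa 647, and scanned at 635 nm for signal and 532 nm for misprints on an Axon GenePix 4000B.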
# [2] = molecular target: HaloTag-ING2 PHD (mouse Ing2 200-280)
# Outline: as §1
# [3] = molecular target: anti-H3K4me3 antibody ab8580
# Outline: as §1
# [4] = molecular target: anti-H3K9me3 antibody ab8898
# Outline: as §1
# [5] = peptide region: H4 16-28, peptide modifications: H4R19me2a, binder concentration: 1:2,000 dilution
# [6] = peptide region: H4 16-28, peptide modifications: H4R19me2a H4K20me2, binder concentration: 1:2,000 dilution
# [7] = peptide region: H4 16-28, peptide modifications: H4R19me2a H4K20me2, binder concentration: 1:10,000 dilution
# [8] = peptide region: H4 38-50, peptide modifications: H4K44ac H4R45me1, binder concentration: 1:2,000 dilution
# [9] = peptide region: H4 38-50, peptide modifications: H4K44ac H4R45me1, binder concentration: 1:10,000 dilution
# [10] = peptide region: H4 16-28, peptide modifications: H4R23cit, binder concentration: 1:2,000 dilution
# [11] = peptide region: H4 16-28, peptide modifications: H4R23cit, binder concentration: 1:10,000 dilution
# [12] = peptide region: H4 16-28, peptide modifications: H4R19me2s, binder concentration: 1:2,000 dilution
# [13] = peptide region: H4 16-28, peptide modifications: H4R19me2s H4K20me1, binder concentration: 1:2,000 dilution
# [14] = peptide region: H4 16-28, peptide modifications: H4R19me2s H4K20me1, binder concentration: 1:10,000 dilution
# [15] = peptide region: H4 16-28, peptide modifications: H4R19me1 H4K20me1, binder concentration: 1:2,000 dilution
# [16] = peptide region: H4 16-28, peptide modifications: H4R19me1 H4K20me1, binder concentration: 1:10,000 dilution
# [17] = peptide region: H4 16-28, peptide modifications: H4R19me1 H4K20me3, binder concentration: 1:2,000 dilution
# [18] = peptide region: H4 16-28, peptide modifications: H4R19me1 H4K20me3, binder concentration: 1:10,000 dilution
# [19] = peptide region: H4 16-28, peptide modifications: H4R19me2s H4K20me2, binder concentration: 1:2,000 dilution
# [20] = peptide region: H4 16-28, peptide modifications: H4R19me2s H4K20me2, binder concentration: 1:10,000 dilution
# [21] = peptide region: H4 38-50, peptide modifications: H4K44me1, binder concentration: 1:2,000 dilution
# [22] = peptide region: H4 38-50, peptide modifications: H4K44me1, binder concentration: 1:10,000 dilution
# [23] = peptide region: H4 16-28, peptide modifications: H4R23me2a, binder concentration: 1:2,000 dilution
binder,measurement,setting,value
B1,peptide microarray binding signal,"[1]; peptide region: H4 16-28, peptide modifications: H4R19me2a, binder concentration: 500 nM",4.76e-05 ± 5.2e-07
same,peptide microarray binding signal,"[2]; peptide region: H4 16-28, peptide modifications: H4R19me2a, binder concentration: 100 nM",0.000213 ± 2.5e-06
same,peptide microarray binding signal,[3]; [5],5.66e-05
same,peptide microarray binding signal,[4]; [5],1.51e-05 ± 1.7e-07
B2,peptide microarray binding signal,"[1]; peptide region: H4 16-28, peptide modifications: H4R19me2a H4K20me2, binder concentration: 50 nM",0.0248 ± 0.0013
same,peptide microarray binding signal,"[1]; peptide region: H4 16-28, peptide modifications: H4R19me2a H4K20me2, binder concentration: 500 nM",0.0149 ± 0.00068
same,peptide microarray binding signal,"[2]; peptide region: H4 16-28, peptide modifications: H4R19me2a H4K20me2, binder concentration: 10 nM",0.0209 ± 0.0011
same,peptide microarray binding signal,"[2]; peptide region: H4 16-28, peptide modifications: H4R19me2a H4K20me2, binder concentration: 100 nM",0.0188 ± 0.00076
same,peptide microarray binding signal,[3]; [6],0.00119 ± 1.7e-05
same,peptide microarray binding signal,[3]; [7],0.00348 ± 4.9e-05
same,peptide microarray binding signal,[4]; [6],0.00113 ± 8.4e-05
same,peptide microarray binding signal,[4]; [7],0.00427 ± 0.00011
B3,peptide microarray binding signal,"[1]; peptide region: H4 38-50, peptide modifications: H4K44ac H4R45me1, binder concentration: 50 nM",0.0131 ± 0.00062
same,peptide microarray binding signal,"[1]; peptide region: H4 38-50, peptide modifications: H4K44ac H4R45me1, binder concentration: 500 nM",0.01695 ± 5.7e-05
same,peptide microarray binding signal,"[2]; peptide region: H4 38-50, peptide modifications: H4K44ac H4R45me1, binder concentration: 10 nM",0.0235 ± 0.0022
same,peptide microarray binding signal,"[2]; peptide region: H4 38-50, peptide modifications: H4K44ac H4R45me1, binder concentration: 100 nM",0.048 ± 0.0095
same,peptide microarray binding signal,[3]; [8],0.00338 ± 0.00048
same,peptide microarray binding signal,[3]; [9],0.00685 ± 0.0005
same,peptide microarray binding signal,[4]; [8],0.00296 ± 0.00039
same,peptide microarray binding signal,[4]; [9],0.00306 ± 4.5e-05
B4,peptide microarray binding signal,"[1]; peptide region: H4 16-28, peptide modifications: H4R23cit, binder concentration: 50 nM",0.00241 ± 3.7e-05
same,peptide microarray binding signal,"[1]; peptide region: H4 16-28, peptide modifications: H4R23cit, binder concentration: 500 nM",0.00457 ± 0.00023
same,peptide microarray binding signal,"[2]; peptide region: H4 16-28, peptide modifications: H4R23cit, binder concentration: 10 nM",0.00597 ± 0.00064
same,peptide microarray binding signal,"[2]; peptide region: H4 16-28, peptide modifications: H4R23cit, binder concentration: 100 nM",0.00291 ± 0.00024
same,peptide microarray binding signal,[3]; [10],0.000925 ± 1.6e-05
same,peptide microarray binding signal,[3]; [11],0.002 ± 0.00019
same,peptide microarray binding signal,[4]; [10],0.000544 ± 6.6e-05
same,peptide microarray binding signal,[4]; [11],0.00115
B5,peptide microarray binding signal,"[1]; peptide region: H4 16-28, peptide modifications: H4R19me2s, binder concentration: 500 nM",0.000524 ± 1.4e-05
same,peptide microarray binding signal,"[2]; peptide region: H4 16-28, peptide modifications: H4R19me2s, binder concentration: 100 nM",0
same,peptide microarray binding signal,[3]; [12],0.000491 ± 9.2e-05
same,peptide microarray binding signal,[4]; [12],3.02e-05 ± 3.4e-07
B6,peptide microarray binding signal,"[1]; peptide region: H4 16-28, peptide modifications: H4R19me2s H4K20me1, binder concentration: 50 nM",0.00379 ± 5.5e-05
same,peptide microarray binding signal,"[1]; peptide region: H4 16-28, peptide modifications: H4R19me2s H4K20me1, binder concentration: 500 nM",0.00586 ± 0.00025
same,peptide microarray binding signal,"[2]; peptide region: H4 16-28, peptide modifications: H4R19me2s H4K20me1, binder concentration: 10 nM",0.0101 ± 0.00023
same,peptide microarray binding signal,"[2]; peptide region: H4 16-28, peptide modifications: H4R19me2s H4K20me1, binder concentration: 100 nM",0.0192 ± 0.00073
same,peptide microarray binding signal,[3]; [13],0.0013 ± 1.8e-05
same,peptide microarray binding signal,[3]; [14],0.002568 ± 2.3e-05
same,peptide microarray binding signal,[4]; [13],0.000831 ± 4.3e-05
same,peptide microarray binding signal,[4]; [14],0.001614 ± 1.6e-05
B7,peptide microarray binding signal,"[1]; peptide region: H4 16-28, peptide modifications: H4R19me1 H4K20me1, binder concentration: 50 nM",0.00552 ± 0.00017
same,peptide microarray binding signal,"[1]; peptide region: H4 16-28, peptide modifications: H4R19me1 H4K20me1, binder concentration: 500 nM",0.01 ± 0.00041
same,peptide microarray binding signal,"[2]; peptide region: H4 16-28, peptide modifications: H4R19me1 H4K20me1, binder concentration: 10 nM",0.00961 ± 0.00044
same,peptide microarray binding signal,"[2]; peptide region: H4 16-28, peptide modifications: H4R19me1 H4K20me1, binder concentration: 100 nM",0.0145 ± 0.0033
same,peptide microarray binding signal,[3]; [15],0.0027 ± 0.00027
same,peptide microarray binding signal,[3]; [16],0.002511 ± 2.2e-05
same,peptide microarray binding signal,[4]; [15],0.00143 ± 4.1e-05
same,peptide microarray binding signal,[4]; [16],0.002133 ± 2e-05
B8,peptide microarray binding signal,"[1]; peptide region: H4 16-28, peptide modifications: H4R19me1 H4K20me3, binder concentration: 50 nM",0.0047 ± 0.00026
same,peptide microarray binding signal,"[1]; peptide region: H4 16-28, peptide modifications: H4R19me1 H4K20me3, binder concentration: 500 nM",0.00638 ± 0.00038
same,peptide microarray binding signal,"[2]; peptide region: H4 16-28, peptide modifications: H4R19me1 H4K20me3, binder concentration: 10 nM",0.0104 ± 0.00011
same,peptide microarray binding signal,"[2]; peptide region: H4 16-28, peptide modifications: H4R19me1 H4K20me3, binder concentration: 100 nM",0.0129 ± 0.00048
same,peptide microarray binding signal,[3]; [17],0.00636 ± 0.00079
same,peptide microarray binding signal,[3]; [18],0.00867 ± 0.00021
same,peptide microarray binding signal,[4]; [17],0.0157 ± 0.0041
same,peptide microarray binding signal,[4]; [18],0.00871 ± 0.00013
B9,peptide microarray binding signal,"[1]; peptide region: H4 16-28, peptide modifications: H4R19me2s H4K20me2, binder concentration: 50 nM",0.003511 ± 2.9e-05
same,peptide microarray binding signal,"[1]; peptide region: H4 16-28, peptide modifications: H4R19me2s H4K20me2, binder concentration: 500 nM",0.00548 ± 0.00047
same,peptide microarray binding signal,"[2]; peptide region: H4 16-28, peptide modifications: H4R19me2s H4K20me2, binder concentration: 10 nM",0.00937 ± 0.00061
same,peptide microarray binding signal,"[2]; peptide region: H4 16-28, peptide modifications: H4R19me2s H4K20me2, binder concentration: 100 nM",0.0138 ± 0.0027
same,peptide microarray binding signal,[3]; [19],0.00208 ± 0.0003
same,peptide microarray binding signal,[3]; [20],0.00325 ± 0.00014
same,peptide microarray binding signal,[4]; [19],0.000966 ± 0.00022
same,peptide microarray binding signal,[4]; [20],0.00225 ± 0.00011
B10,peptide microarray binding signal,"[1]; peptide region: H4 38-50, peptide modifications: H4K44me1, binder concentration: 50 nM",0.00765 ± 0.00015
same,peptide microarray binding signal,"[1]; peptide region: H4 38-50, peptide modifications: H4K44me1, binder concentration: 500 nM",0.0147 ± 0.0013
same,peptide microarray binding signal,"[2]; peptide region: H4 38-50, peptide modifications: H4K44me1, binder concentration: 10 nM",0.01074 ± 8.4e-05
same,peptide microarray binding signal,"[2]; peptide region: H4 38-50, peptide modifications: H4K44me1, binder concentration: 100 nM",0.0234 ± 0.0011
same,peptide microarray binding signal,[3]; [21],0.00691 ± 0.00072
same,peptide microarray binding signal,[3]; [22],0.00719 ± 0.00029
same,peptide microarray binding signal,[4]; [21],0.00751 ± 0.0003
same,peptide microarray binding signal,[4]; [22],0.00703 ± 0.0019
B11,peptide microarray binding signal,"[1]; peptide region: H4 16-28, peptide modifications: H4R23me2a, binder concentration: 500 nM",0.0285 ± 0.039
same,peptide microarray binding signal,"[2]; peptide region: H4 16-28, peptide modifications: H4R23me2a, binder concentration: 100 nM",0.000425 ± 4.9e-06
same,peptide microarray binding signal,[3]; [23],7.55e-05 ± 8.5e-07
same,peptide microarray binding signal,[4]; [23],0
